Data from PubChem BioAssay (NCATS).
Records with an inconclusive call do not appear. Unmarked numbers belong to inactive results. Calls of active or inactive are those of the source. Calls follow the shape of the dose curve; as a rule, active = well fitted inhibition curve with a large enough effect; inconclusive = small, poorly fitted or top-dose-only effect, or effect the other way; inactive = flat fitted curve, though single readings scatter.

test: Quantitative high throughput screen for delayed death inhibitors of the malarial parasite plastid, 48 hour incubation (AID 488752); settings: Plasmodium falciparum growth; series mostly up to 28.7 µM; activity change, negative = inhibition: at the top concentration; also: nearly all actives have a fitted effect of over 65% in size
Source text: NIH Molecular Libraries Probe Production Network [MLPCN]
NIH Chemical Genomics Center [NCGC]
Assay Provider: David Fidock and Eric Ekland, Columbia University
The goal of this screen is to discover new antimalarial compounds that act by inhibiting the development of the apicoplast in the malarial parasite Plasmodium falciparum. The biochemical processes that make this organelle essential for erythrocytic stage parasites are not well understood. However, antibiotics, such as azithromycin and tetracycline, which target the apicoplast translational machinery, have a potent antimalarial effect.
We have developed a cell-based assay that measures parasite growth based on the expression of an integrated copy of a firefly luciferase reporter. To detect small molecules that cause this 'delayed death' phenotype, erythrocytes infected with the luciferase-expressing parasites were incubated with compounds for either one or two generations, corresponding to 48 and 96 hours, respectively. Compounds that inhibit parasite growth in the second generation, but not the first, should be enriched in antimalarials that target the apicoplast. Growth inhibition is detected by a decrease in luciferase activity
Four microliters of culture medium (RPMI 1640 with 0.5% w/v Albumax (GIBCO), 24 mM sodium bicarbonate and 10 ug/mL gentamycin) were dispensed by a Multi-drop Combi into white solid 1536-well plates (Grenier) and 23 nL compound was added by a pin tool. Four microliters of infected erythrocytes (2% hematocrit, 0.1% parasitemia final concentration) in culture medium were dispensed and the plates incubated for 48 hours at 37 C in 5% CO2. Two microliters of luciferase detection reagent was added and luminescence was detected by a ViewLux (PerkinElmer) reader
% is scaled to controls: 0 for no effect and ±100 for the full control effect; potency is read from the fitted curve at half-maximal effect.

| Structure (SMILES) | activity change, negative = inhibition [%] | Potency |
| --- | --- | --- |
| NC(Cc1cccc(-c2ccccc2CP(=O)(O)O)c1)C(=O)O (stereo not given) | -13 | – |
| [N-]=[N+]=Nc1ccc(C(=O)CSC[C@H](NC(=O)CC[C@H](N)C(=O)O)C(=O)NCC(=O)O)cc1 | 7.97 | – |
| N[C@H]1CONC1=O | 0.743 | – |
| Cc1nc(N=Nc2ccc(C(=O)O)cc2)c(COP(=O)(O)O)c(C=O)c1O | -14.5 | – |
| O=c1cc(O)cc(/C=C/c2ccc(O)c(O)c2)o1 | 7.83 | – |
| Cn1c(=O)[nH]c2ncn(C)c2c1=O | -11.2 | – |
| O=[N+]([O-])c1cccc2cn[nH]c12 | 5.82 | – |
| Cn1c(=O)c2c(nc(/C=C/c3cccc(Cl)c3)n2C)n(C)c1=O | 6.15 | – |
| Nc1nc2[nH]c(=O)cnc2c(=O)[nH]1 | -18.1 | – |
| CNc1cc(NS(=O)(=O)c2ccc(N)cc2)nc(NC)n1 | -2.59 | – |
| NCC(O)c1ccc(O)c(O)c1 (stereo not given) | 0.174 | – |
| COCc1nc2c([nH]1)c(=O)n(C)c(=O)n2CC(C)C | -8.85 | – |
| Nc1ccc(N2C(=O)c3ccccc3C2=O)c(Cl)c1 | 7.91 | – |
| CCSC(=N)N | -3.63 | – |
| COc1ccccc1N1CCN(CCCCN2C(=O)c3ccccc3C2=O)CC1 | 23.3 | – |
| O=C(O)C1CCNCC1 | 12.4 | – |
| COc1cc(N)c(Cl)cc1C(=O)OCCN1CCCCC1 | 16.5 | – |
| O=C(O)/C=C/c1ccc(O)c(O)c1 | -17.9 | – |
| C=CC[C@H](N)C(=O)O | -2.52 | – |
| Cc1cccc(C)c1OCC(N)C(C)C (stereo not given) | 5.49 | – |

| Structure (SMILES) | activity change, negative = inhibition [%] | Potency |
| --- | --- | --- |
| CCCCCCC/C=C\CCCCCCCCC(=O)O | -11.9 | – |
| COc1ccc(NC(=O)c2ccc(-c3ccc(-c4noc(C)n4)cc3C)cc2)cc1N1CCN(C)CC1 | – | 3700 nM (active) |
| c1ccc2c(c1)CC(N1CCN(c3cccc4c3OCCO4)CC1)C2 | 1.14 | – |
| CN1CCC2(CCN3CCc4c(oc5ccccc45)C3C2)N(C)C1=O (stereo not given) | 2.13 | – |
| CC[N+](CC)(CC)CC(=O)Nc1c(C)cccc1C | -0.773 | – |
| NC(=O)c1cc[n+](CC2=C(C(=O)O)N3C(=O)[C@@H](NC(=O)[C@@H](c4ccccc4)S(=O)(=O)[O-])[C@H]3SC2)cc1 | -0.442 | – |
| O=c1cc(-c2ccccc2)[nH]c2nc(Cl)ccc12 | 9.68 | – |
| NC(N)=NC(N)=Nc1cccc(Cl)c1 | -23.6 | – |
| CO/N=C(\C(=O)N[C@@H]1C(=O)N2C(C(=O)O)=C(CSc3nc(=O)c(O)nn3C)CSC12)c1csc(N)n1 (stereo not given in full) | 3.57 | – |
| CCC1(O)CC2CN(CCc3c([nH]c4ccccc34)[C@@](C(=O)OC)(c3cc4c(cc3OC)N(C=O)C3[C@]45CCN4CC=C[C@@](CC)([C@@H](OC(C)=O)[C@]3(O)C(=O)OC)[C@H]45)C2)C1 (stereo not given in full) | – | 131 nM (active) |
| CCN(c1nc(N)c(C(=O)N=C(N)N)nc1Cl)C(C)C | -44.7 | – |
| CCCC(=O)NCCc1c2n(c3ccc(OC)cc13)CCCc1ccccc1-2 | -87.2 | – |
| O=C1Nc2ccc(I)cc2/C1=C/c1cc(Br)c(O)c(Br)c1 | -91.3 | – |
| COc1cc2c(CCNC(C)=O)c[nH]c2cc1O | 26.3 | – |
| C=CCn1c(=O)c2c(nc(-c3ccc(S(=O)(=O)O)cc3)n2C)n(C)c1=O | -5.7 | – |
| N=S(=O)(O)Cc1noc2ccccc12 | -2.39 | – |
| CCN1C(=O)C=CC1=O | -1.62 | – |
| C#CC(N)CCC(=O)O (stereo not given) | -9.72 | – |
| Cc1nc2c(OCc3ccccc3)cccn2c1CC#N | 10.1 | – |
| Cc1nc(N=Nc2cc(S(=O)(=O)O)c3cc([N+](=O)[O-])cc(S(=O)(=O)O)c3c2)c(COP(=O)(O)O)c(C=O)c1O | 3.6 | – |
